Measured values: the supplement of paper PMC6555819

These sequences were tested on LXRb homodimer (NR concentration 270 nM) (assay: PBM binding z-score (relative to random genomic background probes); higher = stronger binding; sequences stand for … in GC…GCGATTGACAGCGTAGAATGAAGG).
Summary of the method: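 Custom Agilent 4×180K protein-binding microarrays carried double-stranded probes, each with a 34-nt variable region. These regions held direct-repeat seeds, single-nucleotide variants, half-site ablations and random human genomic background sequences. Ligand-free nuclear receptor dimers were incubated on the arrays for 1 h, antibodies against each partner (one per run) detected binding, and scanned fluorescence was regression-normalized. Binding z-scores take the random background probes as reference.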

Which PBM binding z-score does the source give for CGTCCAAGGTCAAAGGTCACTGAAGAGATGACGG here?
The PBM binding z-score was 2.19.

How did the PBM binding z-score turn out when CAAACTAGGTCACGAAAGGGCAAAGTCGAATGAC was run?
The PBM binding z-score was 0.531.

With CGAACTAGGTCACCAGGACCGTGAAGAGGTTGGA as the sequence, how does the PBM binding z-score read?
Its PBM binding z-score is -0.339.

How did the PBM binding z-score turn out when CGTCCAAGGTCAATTCTAGGTCAGTGAAAGCATT was run?
The PBM binding z-score was 2.2.

For CGTCCAACGTCAAGGTCAGTGAAAGAGACTCGAA, which PBM binding z-score is on record?
Its PBM binding z-score is -0.439.

Which PBM binding z-score does the source give for TAGCCTAGGTCATGGGCCAGTTTACCACGCGAAC here?
Its PBM binding z-score is -0.093.

Which PBM binding z-score does the source give for CGAACTAGGTCACAGGACAGTGAAAGGCGACGTA here?
Its PBM binding z-score is -0.469.

With ATATGTAGGTCATCGGGTCATTCAGTTTGCGCAT as the sequence, how does the PBM binding z-score read?
Its PBM binding z-score is 1.76.

For CGAACTAGGTCCTTGACAGGACAGTGAATAGTAA, which PBM binding z-score is on record?
Its PBM binding z-score is -0.907.

With AAAATGAGGTTAAGATCAGGGAAACAGAATACAT as the sequence, how does the PBM binding z-score read?
Its PBM binding z-score is 0.347.

For GCTTACGGGTCAAAGGTTATAGTATGAATAGAAT, which PBM binding z-score is on record?
Its PBM binding z-score is 0.6.

Which PBM binding z-score does the source give for CGAACTAGCTCAAGGACAGTGAATCTCCGCACGC here?
The PBM binding z-score was -0.571.

With CGCACTAGGTCACCAGGACAGTGAAGAGGTTGGA as the sequence, how does the PBM binding z-score read?
The PBM binding z-score was -0.125.

For CAAACCAGGTCACGAAAGGTCAAAGTCGAATGAC, which PBM binding z-score is on record?
Its PBM binding z-score is 3.02.

With ATACCAAGGTGATCGTGAGTTCGTTGATACTAAC as the sequence, how does the PBM binding z-score read?
The PBM binding z-score was -0.366.

For ACTAGTGGGTCAGCTGAGGTCACACACAATTCGG, which PBM binding z-score is on record?
Its PBM binding z-score is 0.173.

How did the PBM binding z-score turn out when CAAGCTAGGTCAAGAGGTCAAAGTCCGCTTCCCG was run?
The PBM binding z-score was 1.58.

With GCTATTAGGTGAAAGGGCAACCGAATGATTCTCG as the sequence, how does the PBM binding z-score read?
The PBM binding z-score was -0.402.

How did the PBM binding z-score turn out when CCGACTGGGGCAAAGGTTACGATACTCAGTACGA was run?
The PBM binding z-score was -1.04.

For GGAACTAGGGCAAAGTTGATAGCATCTGTCGACG, which PBM binding z-score is on record?
The PBM binding z-score was -0.519.

How did the PBM binding z-score turn out when CCTACTGGGCCAAAAAGGCCATTGATGCCGATAA was run?
Its PBM binding z-score is -1.1.

For CCTACTGGGCCACGAAAGGTCCTTGATTCAGTGA, which PBM binding z-score is on record?
The PBM binding z-score was -0.947.
